Assay outcomes: PubChem BioAssay, National Center for Advancing Translational Sciences (NCATS)
PLK1 PBD block: blocks phosphopeptide binding to human PLK1 polo-box domain | P53350 | Plk1 PBD binding of FITC phosphopeptide, fluorescence polarization | Potency, µM, inactives show max response, negative = inhibition, most hits filed as inhibitors | 2.8% of 360,000 active; further: potency means the concentration at half of the fitted maximal effect; series mostly up to about 57 µM; on the % scale 0 is the no-effect control and ±100 the full control effect; nearly all actives have a fitted effect of over 65% in size
BAZ2B block: BAZ2B (human) inhibition; 4.4% of 360,000 active; Q9UIF8; Potency, µM (series often up to 114 µM), for inactives: top-dose activity change, negative = inhibition, most hits filed as inhibitors; AlphaScreen BAZ2B-H3K14Ac peptide displacement; further: potency means the concentration at half of the fitted maximal effect; on the % scale 0 is the no-effect control and ±100 the full control effect; nearly all actives have a fitted effect of over 60% in size
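BAZ2B 50 nM plus b-H3(5-23)K14Ac 50 nM, PBS pH 7.4/0.01% Tween-20, 30 min RT; compound added (max 110 uM), 30 min RT; streptavidin donor/Ni-chelate acceptor beads 10 ug/mL final, 20 min dark; AlphaScreen read.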
HP1b chromo inh: HP1-beta chromodomain-methylated histone interaction inhibition; P83916; AlphaScreen HP1-beta / biotin-H3K9me3 peptide binding; Potency, µM (doses to about 114 µM), without a hit: at the highest dose activity change, negative = inhibition, usual class: inhibitors; 0.56% of 390,000 active; AID 540317; further: potency means the concentration at half of the fitted maximal effect; nearly all actives have a fitted effect of over 70% in size
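HP1-beta protein (50 nM final) preincubated 30 min at room temperature with biotinylated H3(1-18)K9me3 peptide (50 nM) in PBS pH 7.4, 0.01% Tween-20, then compound added for 30 min. AlphaScreen streptavidin donor/nickel chelate acceptor beads (10 ug/mL final), 30 min dark, luminescence read.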
G9a block: blocks human histone lysine methyltransferase G9a. G9a H3K9 monomethylation, AlphaScreen, 2 h. AID 504332. Potency, µM (highest dose often 102 µM), for inactives: top-dose activity, negative = inhibition, usual class: inhibitors. 8.8% of 350,000 active. Q96KQ7; further: potency means the concentration at half of the fitted maximal effect; on the % scale 0 is the no-effect control and ±100 the full control effect; nearly all actives have a fitted effect of over 75% in size
Target sequence (Q96KQ7 913-1193 limits assumed): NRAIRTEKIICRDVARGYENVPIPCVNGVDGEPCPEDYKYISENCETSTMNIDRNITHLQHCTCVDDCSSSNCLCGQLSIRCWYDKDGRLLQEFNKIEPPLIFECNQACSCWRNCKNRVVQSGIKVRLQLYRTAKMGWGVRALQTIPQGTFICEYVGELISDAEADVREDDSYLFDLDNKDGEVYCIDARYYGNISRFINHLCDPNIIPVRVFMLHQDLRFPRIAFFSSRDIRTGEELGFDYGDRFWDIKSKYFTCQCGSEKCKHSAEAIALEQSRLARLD
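Readings reflect AlphaScreen signal from monomethyl-H3K9 antibody detection. HMT at 20 nM; substrate b-H3K9 500 nM; cofactor SAM 20 uM; 2 h RT reaction; compounds tested as titrations in qHTS with 15 min preincubation.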
PI5P4Ka inh: inhibitors of human PI5P4K alpha | P48426 | PI5P4Kalpha enzyme, ADP-Glo luminescence, 60 min; active compounds read low | max response, % | 1.2% of 330,000 active | AID 652105; active means max response of -50% or lower; inconclusive means between -30% and -50%; inactive means -30% or higher; further: value at the top dose of about 77 µM; on the % scale 0 is the no-effect control and ±100 the full control effect
Target sequence (P48426 whole entry, looked up): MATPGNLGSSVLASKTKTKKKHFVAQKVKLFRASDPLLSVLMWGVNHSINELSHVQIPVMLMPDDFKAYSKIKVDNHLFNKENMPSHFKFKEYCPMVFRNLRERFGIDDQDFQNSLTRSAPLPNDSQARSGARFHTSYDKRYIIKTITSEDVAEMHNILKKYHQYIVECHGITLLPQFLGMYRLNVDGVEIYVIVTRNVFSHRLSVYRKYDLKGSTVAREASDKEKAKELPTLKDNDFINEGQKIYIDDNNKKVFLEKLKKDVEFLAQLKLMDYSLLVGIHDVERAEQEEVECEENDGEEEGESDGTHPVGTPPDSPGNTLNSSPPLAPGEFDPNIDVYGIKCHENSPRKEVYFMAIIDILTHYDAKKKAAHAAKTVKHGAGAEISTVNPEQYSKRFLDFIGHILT
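qHTS, 1536-well: enzyme/substrate mix, compound by pin tool, 5 microM ATP final; RT 60 min; ADP-Glo reagents 1 (45 min) then 2 (30 min); luminescence.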
JMJD2A Tudor inh: inhibitors of human JMJD2A Tudor domain. O75164. Potency, µM (series often up to 114 µM), for the others: at the highest dose activity change, negative = inhibition, actives largely listed as inhibitors. AID 504339. AlphaScreen JMJD2A-Tudor / H3K4me3 peptide binding. 4.4% of 390,000 active; further: potency means the concentration at half of the fitted maximal effect; on the % scale 0 is the no-effect control and ±100 the full control effect; nearly all actives have a fitted effect of over 50% in size
* hit, by the source's call; ? = inconclusive; · = no result shown; [ ] = remark or other dose. Shown are actives, neighbours in structure and some others; about 12% of the full set was active somewhere. Unless noted, the call rests on the fitted dose curve; in most records, active means well fitted curve in the direction sought with a large enough effect; inconclusive means small, poorly fitted or top-dose-only effect, or another doubt; inactive means no such curve, though single readings can be large; an effect the other way counts as inactive or inconclusive.

SMILES	PLK1 PBD block	BAZ2B block	HP1b chromo inh	G9a block	PI5P4Ka inh	JMJD2A Tudor inh
Brc1cccc(-c2cnc3n2CCCCC3)c1	-3%	-10%	-16%	45µM*	5	?
Cc1ccc(O)c(/C=N/NC(=O)CN2CCCC2)c1	1%	50µM*	55%	27%	2	71µM*
CC(C(=O)Nc1ccc(F)c(F)c1)N1CCN(C)CC1 (centres undefined)	-3%	22µM*	35µM*	?	-8	3.2µM*
COc1ccc(OC)c(NC(=O)Cn2cnc3onc(-c4ccc(Cl)cc4)c3c2=O)c1	·	12%	28%	-4%[59 µM]	·	-13%
O=C(CNC(=O)c1nc[nH]c1C(=O)NCc1ccccc1)OCc1ccccc1	-10%	-3%	43%	13%	1	-28%
Cc1cccnc1C1=NOC(Cc2ccccc2)C(=O)N1C (centres undefined)	5%	·	·	·	0	·
CC1(C)CC(=O)c2cc(-c3nc(-c4ccc(Cl)cc4)cs3)c(=O)[nH]c2C1	·	1%	29%	14µM*	·	3%
COc1ccc(OC)c(S(=O)(=O)N2CCCC(C(=O)NCc3cccnc3)C2)c1 (centres undefined)	-8%	6%	17%	18%	-9	-5%
CC(=O)N1CCc2cc(Br)cc(S(=O)(=O)CCC(=O)N3CCN(c4ccc(F)cc4)CC3)c21	·	?	18%	-32%[59 µM]	·	-26%
COC(=O)Cc1c(C)c2cc3c(c(C)c2oc1=O)OCN(CCc1ccc(F)cc1)C3	·	-4%	23%	3%[59 µM]	·	-15%
COC(=O)[C@@]1(Cc2ccc(OC)cc2)[C@H]2c3cc(C(=O)N4CCCC4)n(CCN4CCOCC4)c3C[C@H]2CN1C(=O)c1ccccc1	-7%	·	·	·	9	·
N#CC1c2ccccc2C=CN1C(=O)c1ccccc1 (centres undefined)	-7%	25%	14%	3%	2	-19%
CCOC(=O)c1cccc(NC(=O)CCc2c(C)nn(-c3ccc(N4CCCCC4)nn3)c2C)c1	·	?	22%	-19%[59 µM]	·	?
O=C(CSc1n[nH]c(-c2ccccc2)n1)NC(=O)NCc1ccco1	-9%	?	9%	50µM*	-55*	-35%
CCOC(=O)C1=C(CC)Nc2ccccc2N/C1=N\S(=O)(=O)c1ccc2ccccc2c1	-14%	-21%	24%	?	3	-21%
O=C(NCc1cccs1)c1ccc(S(=O)(=O)N2CCCCC2)cc1	13µM*	-11%	-20%	3%	?	?
COc1ccccc1NC(=O)COc1ccc(C(F)(F)F)cc1[N+](=O)[O-]	27µM*	·	-11%	·	-4	-22%[11.4 µM]
O=C(NC(=S)Nc1cccc2c(O)cccc12)c1ccccc1[N+](=O)[O-]	-22%	-25%	24%	?	-19	-12%
Cn1c(NCc2cccc(Cl)c2)nc2ccccc21	·	2%	22%	-2%[59 µM]	·	-21%
Cc1cc(Br)ccc1OCCn1ccnc1	-8%	50µM*	22µM*	32µM*	0	4.5µM*
CSCC[C@H](NC(=O)N1CCn2c1nc1ccccc12)C(=O)NCc1ccc(C)cc1	9%	?	14%	32µM*	13	-3%
C[C@@H]1[C@H](C)CC[C@@]2(C(=O)O[C@H]3O[C@@H](CO[C@H]4O[C@@H](CO)[C@@H](O[C@H]5O[C@@H](C)[C@@H](O)[C@@H](O)[C@@H]5O)[C@@H](O)[C@@H]4O)[C@@H](O)[C@@H](O)[C@@H]3O)CC[C@]3(C)C(=CC[C@H]4[C@@]5(C)C[C@@H](O)[C@@H](O)[C@](C)(CO)[C@@H]5CC[C@@]43C)[C@@H]12	·	·	·	20%[21.5 µM]	·	·
c1csc(CNc2ccnc(-c3ccoc3)n2)c1	·	·	·	-4%[0.501 µM]	·	·
COc1ccc(NC(=O)Cn2nc(-c3ccncc3)ccc2=O)cc1Cl	·	4%	14%[57 µM]	1%[59 µM]	·	-12%
N/C(Cc1cccc2ccccc12)=N\OC(=O)c1ccc2c(c1)OCO2	24µM*	-8%	-21%	-32%	-23	?
SMILES	PLK1 PBD block	BAZ2B block	HP1b chromo inh	G9a block	PI5P4Ka inh	JMJD2A Tudor inh
O=C(NCc1ccccc1)c1cnc2sc(N3CCCC3)nn2c1=O	·	-2%	?	12%[59 µM]	·	-19%
Cc1nnc2ccc(-c3cccc(NS(=O)(=O)c4ccccc4Cl)c3)nn12	-16%	5%	21%	?	4	-7%
COc1cc(C(=O)c2nccc3cc(OC)c(OC)cc23)c([N+](=O)[O-])cc1OC	-3%	?	7%	45µM*	2	?
CCn1c(CSc2nnc(C)n2-c2ccccc2)nc2cc(S(=O)(=O)N(C)C)ccc21	-12%	19%	23%	-4%[59 µM]	2	-8%
COc1ccc(C(C(=O)Nc2ccc(C(C)C)cc2)N(Cc2ccco2)C(=O)CC2NC(=O)NC2=O)cc1 (centres undefined)	-1%	40µM*	-2%	8.9µM*	3	-33%
Cc1ccccc1C(=O)Oc1ccccc1C(=O)N1CCOCC1	0%	8%	10%	13%[59 µM]	·	-17%
CCOC(=O)c1sc(SC)c2c1CCC/C2=N/OC	5%	4%	77%	64%	-6	40%
COc1ccc(N2CCN(C(=O)c3cn(C4CCCCC4)c(=O)c4c3c3ccccc3n4C)CC2)cc1	·	7.1µM*	?	10µM*	·	?
CC1(C)c2cc(O)ccc2OC1N1CCOCC1 (centres undefined)	-6%	-13%	42%	8.9µM*	-1	-11%
Cc1cc(Cl)cc(C)c1OCCCCn1ccnc1	-1%	-39%	27%	32µM*	·	?
CCCCc1ccc(NC(=O)Cn2cnc3c2c(=O)n(C)c(=O)n3C)cc1	·	1%	25%	-32%[59 µM]	·	-9%
CCOc1ccc(-n2ccnc2SCC(=O)Nc2cccc3ccccc23)cc1	·	?	-21%[57 µM]	?	·	?
Cc1cc2c(s1)c1cnn(Cc3cccc(F)c3F)c(=O)c1n2C	·	·	·	·	·	-12%
COC(=O)c1cc(S(=O)(=O)N2CCOCC2)ccc1Sc1ccccc1N	?	-7%	2%	20µM*	·	-22%
Cc1ccc2nc(-c3ccccc3)c(CC(=O)O)c(C(=O)O)c2c1	-2%	?	21%	45µM*	-5	-9%
CCOC(=O)N1CCN(c2cccc(C)c2C)CC1	3%	-4%	49%	8%	6	5%
Cc1ccc(SCC(Cc2ccccc2)N2CCN(C)CCC2=O)cc1 (centres undefined)	·	·	15%	·	·	-27%
Cc1ccc(S(=O)(=O)Nc2nc(-c3ccccc3)cs2)cc1	?	?	-15%	?	-10	-33%
O=C(CSc1nc2ccccc2nc1Cc1ccc(Cl)cc1)Nc1ccc2c(c1)OCO2	·	7%	14%[57 µM]	6%[59 µM]	·	-17%
COC(=O)C1=C[C@@H](C(=O)OC)C2C3=C(C(=O)[C@@]2(C)NC(=O)c2ccccc2)[C@H](c2ccccc2)n2c(=O)n(-c4ccccc4)c(=O)n2[C@@H]3C1 (some centres undefined)	·	·	8%	·	·	-31%
O=[N+]([O-])c1ccc(NC(=S)NCCc2ccc(F)cc2)cc1	?	79µM*	-35%	?	0	?
COc1ccc(N2CC(C(=O)Nc3nnc(SCC(=O)NC(C)(C)C)s3)CC2=O)cc1 (centres undefined)	-15%	-3%	22%	?	-2	0%
CC(Sc1nnc(-c2ccc(O)cc2)o1)C(=O)Nc1cccc2ccccc12 (centres undefined)	-25%	-30%	-4%	13µM*	-11	-19%[57.1 µM]
